Source: PubChem (ICCB-Longwood Screening Facility, Harvard Medical School)
Ba CapD inh: inhibitors of Bacillus anthracis CapD enzyme; purified CapD enzyme, fluorescence intensity read-out; hits give low values; AID 492967; hit rate 0.23% among 140,000; z-score (test concentration not listed); in the data active = z-score mostly below about -2.9, no sharp cut-off; inactive = mostly above about -1.9
Starred values were filed as active, the others as inactive. This is one part of a sample in which hits are shown more often than they occur.

SMILES | Ba CapD inh
O=C(O)COc1ccc(/C=C2\C(=O)NC(=O)N(c3ccc(F)cc3)C2=O)cc1Br | -0.19
N#Cc1cc(-c2cccc(C(F)(F)F)c2)cnc1Sc1cccc(Cl)c1 | -0.52
Cn1c(SCc2ccc(C(C)(C)C)cc2)nc(C(F)(F)F)cc1=O | -0.22
c1ccc(C2=Nc3ccccc3SC2c2nc3ccccc3[nH]2)cc1 (configuration not stated) | -4.1*
O=C(c1ccsc1)N1CCc2c([nH]c3ccccc23)C1 | 0.39
CC1=NN(C(=O)c2ccccc2)C(O)(C(F)(F)OC(F)(F)F)C1 (configuration not stated) | -0.32
Cc1c(C(=O)/C=C/N(C)C)nnn1-c1ccc(F)c(Cl)c1 | -1.2
COC(=O)c1ccc2[nH]c3c(c2c1)CCCC3 | 3.3
N#C/C(=C/c1ccc(-c2cccc(C(F)(F)F)c2)o1)c1ccc(C(=O)O)cc1 | -2
OCC1OC(Nc2ccccn2)C(O)C(O)C1O (configuration not stated) | -0.04
CCOC(=O)c1c(NC(=O)C(C)Sc2nnc(CNC(=O)COc3ccccc3)n2C)sc2c1CCCC2 (configuration not stated) | -0.34
COc1ccc(OCCn2cc(C=C3C(=O)N(C)C(=O)N(C)C3=O)c3ccccc32)cc1 | -0.85
Cc1ccc(C2=NN3C(C2)c2cc(Br)ccc2OC3c2ccc(C(C)(C)C)cc2)cc1 (configuration not stated) | -0.005
CSC1=N/C(=C/c2cccs2)C(=O)N1 | -4*
O=C(c1ccccc1)c1cc(Br)ccc1NC(=O)c1cc2ccccc2oc1=O | 0.24
CCSCCOC(=O)C1=C(C)NC2=C(C(=O)CC(c3ccccc3)C2)C1c1ccc(OC)c(OC)c1 (configuration not stated) | 12
CN(C)/C=C/C(=O)c1ccccc1 | -4.9*
CC(C)c1ccccc1NC(=O)C1CCCCC1 | 0.28
CSc1ccc(C=C(C#N)C#N)cc1 | -0.67
Cc1ccc(C)n1-c1cccc(C(=O)O)c1 | -8.6*
CCN(CC)Cc1c(O)ccc2c(=O)c(-c3ccc(OC)c(OC)c3)c(C(F)(F)F)oc12 | -0.02
CCN(CC)C(=S)Nc1ccsc1C(=O)OC | -0.28
CC(=O)N(C(C)=O)S(=O)(=O)c1ccc(N=NN(C)C)cc1 | -5.1*
Cc1ccccc1C(=O)Nc1c(C(=O)N2CCOCC2)oc2ccccc12 | -1.4
Cc1cc(C2SCc3cc(C)c(C)cc3CS2)c(O)c([N+](=O)[O-])c1 | -0.14
SMILES | Ba CapD inh
O=C(COc1ccccc1)NCc1ccncc1 | 0.015
COc1cc(C2Nc3ccccc3C(c3ccccc3)(c3ccccc3)O2)ccc1O (configuration not stated) | -0.32
CC(C)(C)c1csc(NC(=O)c2ccc3c(c2)OCCO3)n1 | -0.41
Cc1onc(-c2ccccc2)c1C#N | -0.31
CCN(CC)CCOC(=O)c1ccc(NC(=O)CCN2C(=O)/C(=C/c3ccc(F)cc3)SC2=S)cc1 | -1.2
N#CC(C(=O)CN1CCN(c2ccccc2)CC1)c1ccccc1 (configuration not stated) | -0.35
CCOC(=O)C1=C(N)n2c(s/c(=C\c3ccco3)c2=O)=C(C#N)C1c1ccco1 (configuration not stated) | 5.9
Cc1cccc(/C=C2\Sc3ccc(C(=O)NC(C)C)cc3N(C)C2=O)c1 | -0.11
O=C(NCC1CCCO1)c1ccc(-n2cc(-c3ccnc4ccccc34)cn2)cc1 (configuration not stated) | 53
CCOc1cc(/C=C2\SC(=S)N(C(C(=O)O)C(C)C)C2=O)ccc1O (configuration not stated) | -4.8*
O=C(Cn1ncc2ccccc21)NCC1CCCO1 (configuration not stated) | -2
O=C(O)C1Sc2[nH]c(=O)sc2C2c3ccc(O)cc3OC(=O)C12 (configuration not stated) | -8.8*
CCOc1ccc(N2C(=O)/C(=C\c3ccc(-c4ccc([N+](=O)[O-])cc4)o3)C(=O)NC2=S)cc1 | -0.23
COc1ccc(Br)cc1C1C(N2C(=O)c3cccc([N+](=O)[O-])c3C2=O)C(=O)N1c1ccc(Br)c(C)c1 (configuration not stated) | 0.15
O=C(O)CN1C(=O)Nc2ccc(Br)cc2C1c1ccccc1 (configuration not stated) | 0.8
Cc1cc(N2C(=O)C3C4C=CC(C4)C3C2=O)ccc1N1C(=O)c2ccc(Cl)cc2C1=O (configuration not stated) | -0.25
COC(=O)/C(C#N)=C1\NC(C)=NC(SC)=C1C#N | -0.86
CCN1CCN(C(=O)C(c2ccccc2)N2Cc3ccccc3C2=O)CC1 (configuration not stated) | -0.19
COc1cccc(NC(N)=S)c1 | 0.13
CC1=NN(c2ccccc2)C(=O)/C1=C/c1coc2ccccc2c1=O | -0.45
C/C(=C\C(=O)c1ccc(C)o1)Nc1ccc(C(=O)O)cc1C | -4*
O=C1NC(=O)/C(=C\C=C\c2ccccc2)S1 | 0.62
CC12CCC(C(=O)N(c3cccc4ccccc34)C1=O)C2(C)C (configuration not stated) | 0.62
CCOC(=O)CC(=O)c1ccc([N+](=O)[O-])cc1 | -0.14
O=C1S/C(=C/c2ccccc2Cl)C(=O)N1c1ccccc1 | -0.54
Cc1ccc(C(=O)N/C(=C\c2ccc(C(C)C)cc2)C(=O)Nc2c(C)n(C)n(-c3ccccc3)c2=O)cc1 | -0.3
O=C(O)c1ccc(C2Nc3ccccc3C3C=CCC32)cc1 (configuration not stated) | -7.9*
Cc1cc2c(n1-c1ccc(C(=O)O)cc1)CCCC2 | -7.5*
CCOC(=O)c1ccc(Nc2nc3nonc3nc2NC(C)C)cc1 | -0.31
